Assay results as given in PubChem BioAssay AID1362 (SRMLSC, 2008).
Out of some 190,000 compounds screened, about 4,000 (2.1%) were called active. Cut-off read from the data, not from the text of the source: active = inhibition above about 58%; inactive = the rest, inconclusive results apart; tested in S. cerevisiae. The sample as a whole holds a higher share of actives than the screen did.

Assay: growth inhibition of WT strain, primary screen, mitochondrial fusion inhibitor project, WT and mutant strains, chemical genetic (AID 1362)
Conditions: mitochondrial fusion phenotypic screen, at 10 µM
[1] = WT strain, growth inhibition, stronger effect = higher value

COc1cc(NC(=O)CN(C)S(=O)(=O)c2ccc3nc(C)sc3c2)cc(OC)c1
inhibition [1]: 5.19% (inactive)
inhibition (mutant strain inhibition): 4.68%

Cc1ccc(C)c(Cn2cnc3c(oc4ccccc43)c2=O)c1
inhibition [1]: -1.67% (inactive)
inhibition (mutant strain inhibition): -14.3%

C=CCn1c(=NC(=O)c2cccs2)sc2cc(NC(C)=O)ccc21
inhibition [1]: -0.58% (inactive)
inhibition (mutant strain inhibition): 5.07%

CCOC(=O)c1c(C)[nH]c2c1-c1ccccc1C(=O)C2=O
inhibition [1]: 46.9% (inactive)
inhibition (mutant strain inhibition): 15%

Cc1ccccc1NCC(=O)N/N=C\c1ccc([N+](=O)[O-])s1
inhibition [1]: 66.5% (active)
inhibition (mutant strain inhibition): 43.8%

OCCC#Cc1ccc(CN2CCN(Cc3ccsc3)C(CCO)C2)cc1 (configuration not stated)
inhibition [1]: 2.66% (inactive)
inhibition (mutant strain inhibition): -0.56%

Cc1ccc(-c2nnn(CC(=O)N(Cc3ccco3)C(C(=O)NC(C)(C)C)c3ccncc3)n2)o1 (configuration not stated)
inhibition [1]: -1.04% (inactive)
inhibition (mutant strain inhibition): -4.44%

COc1ccc(Cn2c(=O)cc(C)[nH]c2=S)cc1
inhibition [1]: -15.8% (inactive)
inhibition (mutant strain inhibition): -20.1%

COc1ccc2[nH]c(C)c(CCN(Cc3cccs3)C(=S)Nc3ccccc3OC)c2c1
inhibition [1]: 10.9% (inactive)
inhibition (mutant strain inhibition): 3.89%

O=C(Nc1ccccc1Cl)c1ccc2nsnc2c1
inhibition [1]: -2.83% (inactive)
inhibition (mutant strain inhibition): -10.8%

O=C(CCn1c(=S)[nH]c2ccccc2c1=O)NCCCN1CCCC1=O
inhibition [1]: -5% (inactive)
inhibition (mutant strain inhibition): -5.53%

O=C(NCc1nnc(SCC(=O)N2CCCc3ccccc32)o1)c1ccccc1F
inhibition [1]: 1.27% (inactive)
inhibition (mutant strain inhibition): -4.18%

CC(C)(c1ccccc1)c1ccc(OCCN)cc1
inhibition [1]: 79.8% (active)
inhibition (mutant strain inhibition): 43.4%

Cc1ccc(-c2csc(NC(=O)c3cccs3)n2)cc1
inhibition [1]: 22.4% (inactive)
inhibition (mutant strain inhibition): 16.9%

O=C(CSc1nnc(-c2cccs2)n1Cc1ccccc1)N1CCc2ccccc2C1
inhibition [1]: 70.4% (active)
inhibition (mutant strain inhibition): 40.2%

Cc1ccc(CN(Cc2cccnc2)C(=S)Nc2cccc(Cl)c2C)cc1
inhibition [1]: 73.9% (active)
inhibition (mutant strain inhibition): 36.3%

Cc1ccc(C(=O)N2CCN(S(=O)(=O)N3CCOCC3)CC2)cc1
inhibition [1]: 8.87% (inactive)
inhibition (mutant strain inhibition): 9.09%

COc1ccc(CCc2nnc(CCC(=O)NCc3cnn(-c4ccccc4C)c3)o2)cc1
inhibition [1]: 12.2% (inactive)
inhibition (mutant strain inhibition): 7.75%

CCC(=O)N(Cc1cc2ccccc2[nH]c1=O)c1ccc(OC)cc1
inhibition [1]: -16% (inactive)
inhibition (mutant strain inhibition): 1.27%

Cc1ccccc1OCC(O)CN1CCN(c2ccccn2)CC1 (configuration not stated)
inhibition [1]: 5.12% (inactive)
inhibition (mutant strain inhibition): 6.35%

S=C(NCCc1ccccc1)NCc1ccccc1Cl
inhibition [1]: 62% (active)
inhibition (mutant strain inhibition): 35.9%

CCOC(=O)N1CCN(C(=O)Cn2cnc3ccccc3c2=O)CC1
inhibition [1]: -8.2% (inactive)
inhibition (mutant strain inhibition): -9.03%

C=CCn1c(N)c(C(=O)OCC(C)C)c2nc3ccccc3nc21
inhibition [1]: 66.3% (active)
inhibition (mutant strain inhibition): -15.2%

CC(CO)NCC12CC3CC(CC(C3)C1)C2 (configuration not stated)
inhibition [1]: -17.6% (inactive)
inhibition (mutant strain inhibition): -8.59%

CCn1nccc1C(=O)Nc1ccc(S(=O)(=O)NC23CC4CC(CC(C4)C2)C3)cc1
inhibition [1]: 64% (active)
inhibition (mutant strain inhibition): -11.7%

Cc1[nH]c2ccccc2c1/C=C(/C#N)C(=O)NC(C)C
inhibition [1]: -14% (inactive)
inhibition (mutant strain inhibition): -5.17%

COc1ccnc(Oc2ccccc2)c1-c1ncn[nH]1
inhibition [1]: 3.65% (inactive)
inhibition (mutant strain inhibition): 2.35%

O=C(Nc1ccc(Cl)cc1)c1ccsn1
inhibition [1]: 12.9% (inactive)
inhibition (mutant strain inhibition): 28%

O=C(c1ccc(CSc2ccccc2)cc1)N1CCCCCC1
inhibition [1]: 38.9% (inactive)
inhibition (mutant strain inhibition): 19.1%

CCCCN(CC)CCCNC(=O)c1ccc(CSc2nc3ccncc3[nH]2)cc1
inhibition [1]: 7.78% (inactive)
inhibition (mutant strain inhibition): 7.15%

COc1cccc(CNc2nc3nc4c(c(=O)n3[nH]2)CCC4)c1
inhibition [1]: -0.87% (inactive)
inhibition (mutant strain inhibition): -10.6%

CCC(=O)c1ccc(OCC(O)CN2CCN(c3cccc(C(F)(F)F)c3)CC2)cc1 (configuration not stated)
inhibition [1]: 10.7% (inactive)
inhibition (mutant strain inhibition): 17.1%

COC(=O)c1ccc(NC(=O)c2ccccc2NS(=O)(=O)c2ccccc2)cc1
inhibition [1]: 6.94% (inactive)
inhibition (mutant strain inhibition): 15.7%

COc1cccc2cc(S(=O)(=O)c3ccc(C)cc3)/c(=N/NS(=O)(=O)c3ccc(C)cc3)oc12
inhibition [1]: -19.1% (inactive)
inhibition (mutant strain inhibition): 0.47%

CCOC(=O)c1cnc(-c2ccccc2)nc1Oc1ccc(C)cc1
inhibition [1]: 21.7% (inactive)
inhibition (mutant strain inhibition): -24.7%

Cc1ccc(NC(=S)NCc2ccccc2Cl)c(C)c1
inhibition [1]: 41% (inactive)
inhibition (mutant strain inhibition): -1.48%

Cc1ccc2c(c1)C1CN(C)CCC1N2C(=O)c1ccccc1NS(=O)(=O)c1ccc(F)cc1C (configuration not stated)
inhibition [1]: -2.24% (inactive)
inhibition (mutant strain inhibition): -7.82%

COCCn1c(Cc2cccn2C)nnc1SCC(=O)Nc1nccs1
inhibition [1]: 1.47% (inactive)
inhibition (mutant strain inhibition): 4.94%

Cc1ccc(-n2cc(CN(C)Cc3nccn3C)c(-c3cccc(C)c3)n2)cc1
inhibition [1]: 78.8% (active)
inhibition (mutant strain inhibition): 64.6%

CC(C)(C)NC(=O)c1ccc(Cn2cc(C(F)(F)F)ccc2=O)cc1
inhibition [1]: 3.12% (inactive)
inhibition (mutant strain inhibition): 11.4%

COCCN(CCOC)S(=O)(=O)c1ccc(/C(O)=C(\C#N)c2nc3ccccc3[nH]2)cc1
inhibition [1]: -0.78% (inactive)
inhibition (mutant strain inhibition): -1.8%

COC(=O)Cc1ccc(NC(=S)NCc2ccco2)cc1
inhibition [1]: 6.76% (inactive)
inhibition (mutant strain inhibition): 3.2%

O=C(C1CC1)N1CCN=C1SCc1ccc(Cl)cc1
inhibition [1]: 22.2% (inactive)
inhibition (mutant strain inhibition): 20.3%

c1ccc2c(c1)OCC(c1nn3cnnc3s1)O2 (configuration not stated)
inhibition [1]: 15.5% (inactive)
inhibition (mutant strain inhibition): 14.4%

O=C(O)CCC(=O)NCc1ccc2[nH]c3c(c2c1)CCCC3
inhibition [1]: 16.4% (inactive)
inhibition (mutant strain inhibition): 10.2%

CN(C)c1ccc(/C=N/NC(=O)C(O)c2ccc(Br)cc2)cc1 (configuration not stated)
inhibition [1]: -4.38% (inactive)
inhibition (mutant strain inhibition): 1.15%

COC(=O)CSc1nccc(-c2cccs2)n1
inhibition [1]: -15.2% (inactive)
inhibition (mutant strain inhibition): 12.6%

Cn1c(SCC(=O)Nc2ccc(Br)cc2F)nnc1-c1ccco1
inhibition [1]: -5.72% (inactive)
inhibition (mutant strain inhibition): -9.59%

Cc1cccc(/C=N/NC(=O)CNc2cccc3ccccc23)n1
inhibition [1]: 18.4% (inactive)
inhibition (mutant strain inhibition): 3.37%

COc1cc(NC(=O)c2cccnc2SC)cc(OC)c1
inhibition [1]: -8.4% (inactive)
inhibition (mutant strain inhibition): -8.46%

OC(COc1ccc2ccccc2c1)Cn1cncn1 (configuration not stated)
inhibition [1]: 4.91% (inactive)
inhibition (mutant strain inhibition): -2.41%

NC(=O)c1sc2nc3c(c(-c4ccccc4)c2c1N)CCC3
inhibition [1]: -6.05% (inactive)
inhibition (mutant strain inhibition): -18.6%

COc1ccc(/C=C/C(=O)N2CCCC2)cc1OC
inhibition [1]: -13.6% (inactive)
inhibition (mutant strain inhibition): -0.71%

CSc1ccccc1NC(=O)CN(C)CC(=O)Nc1ccc(Cl)cc1[N+](=O)[O-]
inhibition [1]: 70% (active)
inhibition (mutant strain inhibition): 21.8%

Cc1ccc(C2CCN(C(=S)Nc3cccc(Cl)c3)C2)cc1 (configuration not stated)
inhibition [1]: 74.3% (active)
inhibition (mutant strain inhibition): 55%

CCC(C(=O)OCC(=O)Nc1ccccc1-c1ccccc1)c1ccccc1 (configuration not stated)
inhibition [1]: 70.9% (active)
inhibition (mutant strain inhibition): -2.32%

CC(C)(C)NC(=O)NC(=O)COC(=O)Cc1c(F)cccc1Cl
inhibition [1]: -15.4% (inactive)
inhibition (mutant strain inhibition): 1.6%

Fc1ccc(N2N=C(c3cccs3)CC2c2ccco2)c(F)c1 (configuration not stated)
inhibition [1]: 70.8% (active)
inhibition (mutant strain inhibition): 10.1%

O=C(Nc1ncccn1)c1cccs1
inhibition [1]: 71.2% (active)
inhibition (mutant strain inhibition): 28.9%

O=c1c2ccccc2c(-c2ccccc2)nn1Cc1ccccc1
inhibition [1]: -8.61% (inactive)
inhibition (mutant strain inhibition): -0.27%

Cc1cc(C)cc(NC(=O)CSc2ccccc2)c1
inhibition [1]: -4.46% (inactive)
inhibition (mutant strain inhibition): -13.2%

CCCOc1ccc(N/C=C/C(=O)C(C)(C)C)cc1
inhibition [1]: -11.3% (inactive)
inhibition (mutant strain inhibition): -8.28%

CCC1(C)Cc2c(sc3nnn(CC(=O)Nc4ccc(Cl)cc4)c(=O)c23)CO1 (configuration not stated)
inhibition [1]: 6.37% (inactive)
inhibition (mutant strain inhibition): 8.2%

CCOc1cccc(/C=N/N2C(=O)CSC2=S)c1O
inhibition [1]: -2% (inactive)
inhibition (mutant strain inhibition): 11.3%

COC(=O)c1c(C)[nH]c(C)c1-c1ccc([N+](=O)[O-])cc1
inhibition [1]: 53% (inactive)
inhibition (mutant strain inhibition): 55.8%

CCS(=O)(=O)Nc1cccc(-c2cc(-c3ccccc3)c3cc(C)ccc3n2)c1
inhibition [1]: 69.3% (active)
inhibition (mutant strain inhibition): -17.6%

Cc1cc(-c2csc(N)n2)c(C)n1Cc1ccccc1
inhibition [1]: 12% (inactive)
inhibition (mutant strain inhibition): 5.79%

Clc1ncn(CCOc2ccccc2)c1Cl
inhibition [1]: -14.3% (inactive)
inhibition (mutant strain inhibition): -12.6%

O=C(CSc1ccc(-c2ccccc2)nn1)NCC1CCCO1 (configuration not stated)
inhibition [1]: -2.54% (inactive)
inhibition (mutant strain inhibition): 0.5%

CCCCCC(O)c1cccc(OCc2ccc3ccccc3n2)c1 (configuration not stated)
inhibition [1]: 77.5% (active)
inhibition (mutant strain inhibition): 12.2%

O=C(c1ccc(C(F)(F)F)cc1)C1CCCN(C(=O)c2csnn2)C1 (configuration not stated)
inhibition [1]: 7.52% (inactive)
inhibition (mutant strain inhibition): 10.7%

NS(=O)(=O)c1ccc(NC(=S)Nc2ccc(Br)c(Cl)c2)cc1
inhibition [1]: 82.6% (active)
inhibition (mutant strain inhibition): 54.2%

O=C(CCN1C(=O)c2ccccc2C1=O)Nc1ccncc1
inhibition [1]: 2.36% (inactive)
inhibition (mutant strain inhibition): -2.76%

c1ccc2c(c1)OCC(CNc1ncnc3nc[nH]c13)O2 (configuration not stated)
inhibition [1]: 5.51% (inactive)
inhibition (mutant strain inhibition): -5.69%

C=CCOc1c(CNn2cn[nH]c2=S)cccc1OC
inhibition [1]: -4.69% (inactive)
inhibition (mutant strain inhibition): -6.27%

Cc1cc(C)cc(NC(=S)NCCc2c[nH]c3ccccc23)c1
inhibition [1]: 70.2% (active)
inhibition (mutant strain inhibition): 27.3%

OCCC1CN(Cc2cccc(O)c2)CCN1CCc1ccccc1 (configuration not stated)
inhibition [1]: 9.78% (inactive)
inhibition (mutant strain inhibition): 8.67%

Cc1ccc(C2C3=C(Nc4[nH]n(-c5ccccc5)c(=O)c42)c2ccccc2C3=O)cc1 (configuration not stated)
inhibition [1]: -0.51% (inactive)
inhibition (mutant strain inhibition): -6.48%

CCc1cccc2c(=O)c(C(=O)NCCCOC)c[nH]c12
inhibition [1]: 4.61% (inactive)
inhibition (mutant strain inhibition): 8.59%

CCCCCCCC1(C)NC(=O)N(CC(=O)Nc2cc(C)on2)C1=O (configuration not stated)
inhibition [1]: 3.19% (inactive)
inhibition (mutant strain inhibition): -21%

CCOC(=O)C1=C(c2ccc(OC)cc2)C(=O)c2ccccc2C1=O
inhibition [1]: 68.3% (active)
inhibition (mutant strain inhibition): 20.7%

COc1ccccc1/C=N\Nc1cc(C)nc(-n2nc(C)cc2C)n1
inhibition [1]: 69.1% (active)
inhibition (mutant strain inhibition): 28.4%

NC(=O)COC(=O)c1cc(S(=O)(=O)N2CCN(c3ccccc3)CC2)ccc1Cl
inhibition [1]: -11% (inactive)
inhibition (mutant strain inhibition): 6.11%

CCN(C(=O)CN1CCN(Cc2ccccc2)CC1)c1c(N)n(Cc2ccccc2)c(=O)[nH]c1=O
inhibition [1]: -4.65% (inactive)
inhibition (mutant strain inhibition): 11.9%

CN(c1ccccc1)S(=O)(=O)c1cc(C(=O)OCC(=O)N2CCN(C(=O)c3ccco3)CC2)ccc1Cl
inhibition [1]: -22.5% (inactive)
inhibition (mutant strain inhibition): 9.01%

COc1ccc(N2CCN(C(=O)COc3ccc4c(C)cc(=O)oc4c3)CC2)cc1
inhibition [1]: -1.11% (inactive)
inhibition (mutant strain inhibition): -11.1%
